In the library only some 2.3% were active in any assay of this set; here they are far more common.
Mcl1-Noxa inh: Mcl-1/Noxa interaction inhibition | Q07820 | TR-FRET Mcl-1/Noxa peptide binding, 2 h | inhibition, % at 21.7 µM | 1.5% of 220,000 active;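 active means compounds that cut the protein-peptide binding signal by more than 50% relative to plate controls in a single-dose test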;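 further: His-tagged Mcl-1 with rhodamine Noxa BH3 peptide and terbium anti-His antibody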
Target sequence (Q07820 whole entry, looked up): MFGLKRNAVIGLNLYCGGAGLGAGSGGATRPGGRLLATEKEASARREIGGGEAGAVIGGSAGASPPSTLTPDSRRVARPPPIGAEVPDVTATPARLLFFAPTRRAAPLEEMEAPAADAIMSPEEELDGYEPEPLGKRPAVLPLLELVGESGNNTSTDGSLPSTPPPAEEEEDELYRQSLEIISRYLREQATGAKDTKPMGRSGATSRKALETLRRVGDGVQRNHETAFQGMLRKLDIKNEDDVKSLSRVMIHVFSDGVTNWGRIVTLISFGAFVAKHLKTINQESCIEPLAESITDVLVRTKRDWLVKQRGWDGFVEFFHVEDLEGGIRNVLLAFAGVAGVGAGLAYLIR
Mcl1 Bid PPI: Mcl-1/Bid interaction inhibition. Q07820. TR-FRET Mcl-1/Bid-Dy647 peptide binding, 1536-well. inhibition, % at 21.7 µM. 0.97% of 220,000 active. AID 1021;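 active means compounds that cut the binding signal by more than half at the single screening dose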;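 further: His-tagged Mcl-1 with europium anti-His antibody binding Bid BH3 peptide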
BCLXL inh: inhibitors of human Bcl-xL; Q07817; GST-Bcl-xL / FITC-Bim BH3 peptide fluorescence polarization; inhibition, % at 10.9 µM; 0.7% of 320,000 active;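 active means inhibition above the mean of all tested compounds plus 3 SD, cutoff set per campaign, cut at about 30% in these data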;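 further: inhibitors lower millipolarization by displacing the labeled peptide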
Target sequence (Q07817 whole entry, looked up): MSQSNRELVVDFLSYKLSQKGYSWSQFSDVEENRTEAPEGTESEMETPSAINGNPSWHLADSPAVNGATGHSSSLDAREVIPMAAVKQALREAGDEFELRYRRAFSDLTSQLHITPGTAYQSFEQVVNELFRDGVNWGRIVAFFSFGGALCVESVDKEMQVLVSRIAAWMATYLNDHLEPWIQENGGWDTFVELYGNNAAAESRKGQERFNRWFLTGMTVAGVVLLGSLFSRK
MCL1-BIM inh: disrupts human MCL1 binding to BIM-BH3 peptide; 0.68% of 320,000 active; GST-MCL1 / FITC-Bim-BH3 fluorescence polarization; inhibition, % at 10.9 µM; Q07820;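 active means inhibition above the mean inhibition of all tested compounds plus 3 SD, set per campaign, cut at about 40% in these data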;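 further: higher means more loss of mP so more displacement of Bim peptide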
GLD-1 TGE inh: GLD-1-TGE RNA interaction inhibition (C. elegans); Q17339; purified GLD-1 + fluorescein TGE RNA, fluorescence polarization; inhibition, % at 5.96 µM; 0.44% of 320,000 active;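 active means percent inhibition above a per-plate cutoff, the plate mean of test compounds plus 3 SD, cut at about 30% in these data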
Mcl-1 Bim block: human Bim-Mcl-1 interaction inhibition | Q07820 | Bead-based flow cytometry, Bim peptide-Mcl-1 binding | inhibition, % at 10 µM | 0.1% of 190,000 active | AID 1009; in the data active means inhibition above about 40%
Of the large screens only hits and unclear results are named; the others gave an inactive call.

O=C1CC(Nc2ccc(N3CCOCC3)cc2)C(=O)N1c1cccc(C(F)(F)F)c1 (stereo unspecified)	Mcl1 Bid PPI 53
COc1ccc(C2Nc3ccccc3NC3=C2C(=O)CC(C)(C)C3)cc1 (stereo unspecified)	none (no result: Mcl1-Noxa inh, Mcl1 Bid PPI, Mcl-1 Bim block)
COc1cc2[nH]c(=S)n(C3CC3)c(=O)c2cc1OC	none
O=c1c(C(c2ccc(Br)cc2)c2c(O)nc3n(c2=O)CCCS3)c(O)nc2n1CCCS2	none (no result: Mcl-1 Bim block)
Cc1nn(C)c(C)c1S(=O)(=O)NCCc1ccc(Cl)cc1	none (no result: Mcl1-Noxa inh, Mcl1 Bid PPI, Mcl-1 Bim block)
COCCC(=O)N1CCC(Oc2ccc(C(=O)NCCSC)cc2)CC1	none (no result: Mcl1-Noxa inh, Mcl1 Bid PPI, Mcl-1 Bim block)
Nc1ccc(NC(=O)c2ccc(C(=O)Nc3ccc(N)cc3)cc2)cc1	Mcl1 Bid PPI 62 (no result: Mcl-1 Bim block)
COc1cccc(N2[C@@H](CC(C)=O)c3cc(C(F)(F)F)ccc3S2(=O)=O)c1	none (no result: Mcl1-Noxa inh, Mcl1 Bid PPI, Mcl-1 Bim block)
COc1ccc(OCCOCCN2CCc3ccccc3C2)cc1	Mcl1 Bid PPI 62
Cn1ccc2ccc(C3=CC(=O)C[C@H](c4ccc(F)cc4)C3)cc21	none (no result: Mcl1-Noxa inh, Mcl1 Bid PPI, Mcl-1 Bim block)
C#CCOCCOCCOCCNc1nc(N2CCN(C(=O)[C@H]([C@@H](C)CC)n3cc([C@@H](N)CC(C)C)nn3)CC2)nc(N2CCN(C(=O)[C@H](Cc3ccc(O)cc3)n3cc([C@@H](N)CC(C)C)nn3)CC2)n1	Mcl1 Bid PPI 60
O=C(NC(=S)Nc1ccc2[nH]c(=O)[nH]c2c1)c1ccccc1[N+](=O)[O-]	none (no result: Mcl1-Noxa inh, Mcl1 Bid PPI, Mcl-1 Bim block)
COCC(=O)NCCc1ccc(S(N)(=O)=O)cc1	none
COc1ccccc1CN(Cc1cc2cc3c(cc2[nH]c1=O)OCCO3)Cc1nnnn1Cc1ccco1	BCLXL inh 32
N=c1cc(C2(O)CCCCC2)n2c(nc3ccccc32)s1	Mcl1 Bid PPI 98
CN(C)c1ccc(N/C=C/C(=O)C(C)(C)C)cc1	BCLXL inh 32
CN(c1cccc(NC(=O)c2ccccc2N(C)S(C)(=O)=O)c1)S(C)(=O)=O	Mcl1 Bid PPI 68
Cc1ccc(NC(=O)CSc2nnc(C)n2-c2ccccc2)cc1	none
O=c1c(C(c2c(O)nc3n(c2=O)CCS3)c2cccc3ccccc23)c(O)nc2n1CCS2	Mcl1-Noxa inh 53
Cc1ccccc1NC(=O)c1ccc(NC(=O)C2CCCO2)cc1 (stereo unspecified)	none (no result: Mcl1-Noxa inh, Mcl1 Bid PPI, Mcl-1 Bim block)
CCOc1c(C(N)=O)c(-c2ccccc2)c2c(=O)[nH]c3ccccc3n12	Mcl1 Bid PPI 99.2
O=[N+]([O-])c1cc(/C=N/n2c(-c3cccnc3)n[nH]c2=S)ccc1Cl	Mcl1-Noxa inh 69.6
O=C(COc1ccc(Cl)cc1Br)Nc1ccncc1	none (no result: Mcl1-Noxa inh, Mcl1 Bid PPI, Mcl-1 Bim block)
CCn1nc([N+](=O)[O-])c2c(-c3nc4ccccc4o3)c(N)n(CCCOC)c2c1=O	Mcl1-Noxa inh 52
O=C(NN1C(=O)C2C(C1=O)C1C=CC2C12CC2)c1ccc(Cl)cc1 (stereo unspecified)	Mcl1 Bid PPI 100 (no result: Mcl-1 Bim block)
Cc1cc(C(=O)N/N=C/c2cc(N=Nc3ccccc3)ccc2O)n[nH]1	Mcl1-Noxa inh 95
O=c1c(C(c2ccc(O)cc2)c2c(O)nc3n(c2=O)CCS3)c(O)nc2n1CCS2	Mcl1-Noxa inh 60
CCOC(=O)c1sc2nc3c(cc2c1N)COC(C(C)C)C3 (stereo unspecified)	none
O=C1c2sc3nc4ccccc4n3c2C(=O)N1c1ccccc1Cl	Mcl1-Noxa inh 62
Cc1cc(=O)c2cc3nc(-c4cccnc4)oc3c(Br)c2o1	Mcl1-Noxa inh 54 (no result: Mcl-1 Bim block)
C#CCOCCOCCOCCNc1nc(N2CCN(C(=O)[C@H](Cc3ccc(O)cc3)n3cc([C@@H](N)C(C)CC)nn3)CC2)nc(N2CCN(C(=O)[C@H](Cc3cc4ccccc4[nH]3)n3cc([C@@H](N)C(C)CC)nn3)CC2)n1 (stereo partly specified)	Mcl1 Bid PPI 69
COc1ccccc1-c1cc(C(=O)O)c2c(=O)n(C)c(=O)n(Cc3ccccc3)c2n1	none (no result: Mcl1-Noxa inh, Mcl1 Bid PPI, Mcl-1 Bim block)
Cc1cc2ccccc2n2c(SCC(=O)NCC3CCCO3)nnc12 (stereo unspecified)	none
COc1ccc(N2Cc3cccc(C(=O)NC(C)CCc4ccco4)c3C2=O)cc1 (stereo unspecified)	Mcl1-Noxa inh 64.8
COc1cccc(N2C(=O)CC(Nc3ccc(N4CCOCC4)cc3)C2=O)c1 (stereo unspecified)	none
CCCNS(=O)(=O)c1ccc(OCC(=O)NCC2CCCO2)cc1 (stereo unspecified)	none (no result: Mcl1-Noxa inh, Mcl1 Bid PPI, Mcl-1 Bim block)
Cc1ccc(C2C(C#N)=C(N)SC(N)=C2C#N)o1	Mcl1-Noxa inh 84
Cc1cc(C)c(S(=O)(=O)/N=C2/C=C(Sc3ncn[nH]3)C(=O)c3ccccc32)cc1C	Mcl1-Noxa inh 100, Mcl1 Bid PPI 72
CCOC(=O)c1c(C)nc(C)c(C(=O)OCC)c1-c1ccccc1	none
CNC(=O)Nc1ccc2nc(C)oc2c1	none (no result: Mcl-1 Bim block)
CCCc1ccc(C(=O)NNc2ccccc2F)cc1	none (no result: Mcl-1 Bim block)
O=c1cc(CN2CCN(c3ccc(O)cc3)CC2)nc2scc(-c3ccccc3)n12	Mcl1-Noxa inh 67
CN(C)c1cccc(C(=O)NCCCSc2ccccc2)c1	none (no result: Mcl1-Noxa inh, Mcl1 Bid PPI, Mcl-1 Bim block)

Compound activity (PubChem BioAssay)
